# According to the supplement of paper PMC8253809:
# “And” between values parts separate entries of the source, which are not always exact repeats. Identical values can stand only once.
# What was measured:
# Experiment in all cases: growth inhibition (% activity, log2 RLU normalised to DMSO / staurosporine); higher = more growth inhibition
# Details in all cases: 33 µM
# [1] = test system: DIPGX29 (H3.3 K27M diffuse intrinsic pontine glioma line)
# In short: (§1)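 Approved drugs, at a single final concentration of about 33 μM, were applied in triplicate to pHGG cell lines and H9-derived neural stem cells for 7 days at 37 °C, 5% CO2. The growth-inhibition value is the replicate median of log2-transformed CellTiter-Glo luminescence normalised per plate to % activity between solvent and positive control wells.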
# [2] = test system: DIPGX37 (H3.3 K27M diffuse intrinsic pontine glioma line)
# In short: as §1
# [3] = test system: DIPGX7 (H3.3 K27M diffuse intrinsic pontine glioma line)
# In short: as §1
# [4] = test system: DIPGX9 (diffuse intrinsic pontine glioma line)
# In short: as §1
# [5] = test system: HGGX39 (paediatric high-grade glioma line)
# In short: as §1
# [6] = test system: HGGX6 (H3.3 G34R paediatric high-grade glioma line)
# In short: as §1
# [7] = test system: HNSC
# In short: as §1
# [8] = test system: SUDIPGIV (diffuse intrinsic pontine glioma line)
# In short: as §1
# [9] = test system: SUDIPGVI (diffuse intrinsic pontine glioma line)
# In short: as §1
# [10] = test system: SUDIPGXIII (diffuse intrinsic pontine glioma line)
# In short: as §1
Compound,growth inhibition [1],growth inhibition [2],growth inhibition [3],growth inhibition [4],growth inhibition [5],growth inhibition [6],growth inhibition [7],growth inhibition [8],growth inhibition [9],growth inhibition [10]
Clc1ccc(COC(Cn2ccnc2)c2ccc(Cl)cc2Cl)c(Cl)c1 (stereo not given),3.52% and 3.73%,2.39% and 1.02%,2.11% and 1.8%,4.24% and 1.75%,8.09% and 4.5%,8.84% and 5.54%,8.12% and 18.4%,11.2% and 18.5%,2.08% and 0.276%,8.9% and 4.15%
CS(=O)(=O)c1ccc(C(=O)Nc2ccc(Cl)c(-c3ccccn3)c2)c(Cl)c1,2.56%,2.2%,3.42%,7.16%,5.46%,2.09%,4.02%,0.0205%,4.38%,-0.808%
NC(=O)N1c2ccccc2C=Cc2ccccc21,-0.706%,3.98%,0.653%,1.56%,1.28%,0.945%,2.65%,0.457%,1.8%,-0.0848%
O=C(CCNNC(=O)c1ccncc1)NCc1ccccc1,-2.81%,1.16%,-0.869%,-2.76%,-1.32%,-1.96%,2.79%,-2.06%,-1.86%,0.338%
CC(=O)NS(=O)(=O)c1ccc(N)cc1,0.584%,1.84%,0.329%,0.364%,1.9%,2.46%,-1.34%,-0.27%,0.507%,0.27%
CNC(=O)c1ccccc1Sc1ccc2c(/C=C/c3ccccn3)n[nH]c2c1,12.6%,6.36%,11.4%,17.5%,10.9%,20.3%,60.4%,4.73%,0.631%,5.66%
Cc1nnc(NS(=O)(=O)c2ccc(N)cc2)s1,2.52%,1.32%,1.72%,2.78%,0.783%,-1.19%,44.8%,2.1%,1.77%,-1.87%
C[C@]12CCC(=O)C=C1[C@@H]1C[C@@H]1[C@H]1[C@@H]3[C@@H]4C[C@@H]4[C@@]4(CCC(=O)O4)[C@@]3(C)CC[C@@H]12,0.956%,1.46%,0.0985%,0.611%,2.45%,2.65%,0.782%,0.914%,2.83%,0.882%
CS(=O)(=O)c1ccc(C2=C(c3ccccc3)C(=O)OC2)cc1,-1.33%,-0.751%,-1.9%,-1.51%,-1.94%,-2.78%,-3.76%,-4.83%,-0.628%,0.203%
CCN(CCCc1ccccc1)CCCc1ccccc1,2.04%,0.545%,5.69%,0.438%,7.1%,5.46%,4.87%,0.248%,-1.23%,-0.1%
COc1c(N2C[C@@H]3CCCN[C@@H]3C2)c(F)cc2c(=O)c(C(=O)O)cn(C3CC3)c12,0.967%,2.87%,5.33%,1.28%,3.99%,2.07%,2.61%,0.935%,2.05%,-1.1%
COc1cc(OC)c(C(=O)CCCN2CCCC2)c(OC)c1,-0.72%,1.82%,0.0577%,0.123%,1.04%,-0.405%,-0.558%,-0.0523%,0.936%,2.53%
Clc1ccc(C(Cn2ccnc2)OCc2ccsc2Cl)c(Cl)c1 (stereo not given),4.62%,-2.6%,2.82%,4.52%,8.15%,7.53%,4.99%,13.7%,2.98%,5.65%
CCC(=O)O[C@]1(C(=O)CCl)[C@@H](C)C[C@H]2[C@@H]3C[C@H](F)C4=CC(=O)C=C[C@]4(C)[C@@]3(F)[C@@H](O)C[C@@]21C,3.65%,5.29%,1.18%,4.83%,7.98%,1.82%,-1.07%,1.52%,3.9%,1.38%
CC1(C(=O)O)CCC2(C)CCC3(C)C(=CC(=O)C4C5(C)CCC(OC6OC(C(=O)O)C(O)C(O)C6OC6OC(C(=O)O)C(O)C(O)C6O)C(C)(C)C5CCC43C)C2C1 (stereo not given),-2.43%,0.376%,-1.5%,-0.788%,-1.63%,-0.137%,-2.93%,-1.58%,-3.15%,0.0626%
C[C@H](Cn1cnc2c(N)ncnc21)OCP(=O)(O)O,-1.46%,-3.07%,-1.11%,-0.823%,-1.24%,-0.0212%,-0.925%,-2.6%,-0.383%,0.192%
CNCC[C@@H](Oc1ccccc1C)c1ccccc1,1.02%,2.33%,2.36%,0.537%,2.58%,-1.18%,8.5%,3.36%,4.57%,1.41%
CN1CCN(C2=Nc3cc(Cl)ccc3Nc3ccccc32)CC1,3.8%,0.486%,1.02%,-2.02%,1.24%,0.753%,-1.26%,-0.494%,-5.31%,-1.11%
Nc1ccn(C2CSC(CO)O2)c(=O)n1 (stereo not given),0.0189%,0.319%,-0.231%,0.518%,0.787%,-0.895%,1.26%,-0.385%,1.46%,0.705%
